Measurements: PubChem BioAssay (NCI)
About 83,000 compounds went through this panel and 20% of them were active in at least one assay; those are over-represented in the sample as a whole.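 48-hour exposure, single concentration, 96-well plates; percent growth endpoint where 0 means no net growth. Active: below 10.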 Activity calls are given as the source filed them.

How the values were obtained:
Assay in all cases: NCI-60 one-dose screen, 48 h (100 = growth as untreated, 0 = no growth, -100 = all killed)
Conditions in all cases: 10 µM
NCI-H23 lung = system: NCI-H23 lung
NCI-H226 lung = system: NCI-H226 lung
NCI-H322M lung = system: NCI-H322M lung
HOP-62 NSCLC = system: HOP-62 NSCLC
NCI-H460 lung = system: NCI-H460 lung
NCI-H522 lung = system: NCI-H522 lung
A549/ATCC NSCLC = system: A549/ATCC NSCLC
786-0 renal = system: 786-0 renal
COLO 205 colon = system: COLO 205 colon
DU-145 prostate = system: DU-145 prostate
K-562 leukemia = system: K-562 leukemia
MALME-3M melanoma = system: MALME-3M melanoma
MDA-MB-231 breast = system: MDA-MB-231 breast
RXF 393 renal = system: RXF 393 renal
SF-268 CNS = system: SF-268 CNS
SF-295 CNS = system: SF-295 CNS
SF-539 CNS = system: SF-539 CNS
UACC-257 melanoma = system: UACC-257 melanoma
M14 melanoma = system: M14 melanoma
HOP-92 NSCLC = system: HOP-92 NSCLC

SMILES | growth (NCI-H23 lung) | growth (NCI-H226 lung) | growth (NCI-H322M lung) | growth (HOP-62 NSCLC) | growth (NCI-H460 lung) | growth (NCI-H522 lung) | growth (A549/ATCC NSCLC) | growth (786-0 renal) | growth (COLO 205 colon) | growth (DU-145 prostate) | growth (K-562 leukemia) | growth (MALME-3M melanoma) | growth (MDA-MB-231 breast) | growth (RXF 393 renal) | growth (SF-268 CNS) | growth (SF-295 CNS) | growth (SF-539 CNS) | growth (UACC-257 melanoma) | growth (M14 melanoma) | growth (HOP-92 NSCLC)
O=C(O)C(O)c1ccccc1 (stereo not given) | 101% (inactive) | 99.1% (inactive) | 99.6% (inactive) | 116% (inactive) | 107% (inactive) | 103% (inactive) | 105% (inactive) | 98.8% (inactive) | 109% (inactive) | 106% (inactive) | 111% (inactive) | 99.9% (inactive) | 107% (inactive) | 102% (inactive) | 98.8% (inactive) | 107% (inactive) | 94% (inactive) | 102% (inactive) | 97.8% (inactive) | –
CCOc1ccc(/C=C/C(=O)c2ccccc2)cc1 | 106% (inactive) | 114% (inactive) | 132% (inactive) | 102% (inactive) | 103% (inactive) | 76.9% (inactive) | 97.5% (inactive) | 89.8% (inactive) | 116% (inactive) | 95.1% (inactive) | 71.5% (inactive) | 108% (inactive) | 114% (inactive) | 53.4% (inactive) | 85.6% (inactive) | 111% (inactive) | 105% (inactive) | 97.7% (inactive) | 99.7% (inactive) | –
C=C[Si](OC(C)=O)(OC(C)=O)OC(C)=O | 106% (inactive) | 111% (inactive) | 87.6% (inactive) | 89.5% (inactive) | 103% (inactive) | 88.7% (inactive) | 104% (inactive) | 98.5% (inactive) | 107% (inactive) | 116% (inactive) | 98.7% (inactive) | 85.6% (inactive) | 118% (inactive) | 117% (inactive) | 99.4% (inactive) | 96.9% (inactive) | 96.8% (inactive) | 105% (inactive) | 99.5% (inactive) | –
Oc1ccc(O)cc1 | 96.3% (inactive) | 110% (inactive) | 106% (inactive) | 106% (inactive) | 113% (inactive) | -40.8% (active) | 102% (inactive) | 114% (inactive) | 112% (inactive) | 105% (inactive) | 98.1% (inactive) | 102% (inactive) | 109% (inactive) | 135% (inactive) | 106% (inactive) | 114% (inactive) | 90.1% (inactive) | 97.8% (inactive) | 108% (inactive) | –
Cc1cc2nc(CO)[nH]c2cc1C | 105% (inactive) | 108% (inactive) | 113% (inactive) | 99.4% (inactive) | 114% (inactive) | 96.9% (inactive) | 90.9% (inactive) | 107% (inactive) | 103% (inactive) | 104% (inactive) | 111% (inactive) | 144% (inactive) | 109% (inactive) | 89.8% (inactive) | 88.7% (inactive) | 121% (inactive) | 107% (inactive) | 92% (inactive) | 107% (inactive) | –
CC1CCCC(CC(N)=O)CC1 (stereo not given) | 102% (inactive) | 98.7% (inactive) | 112% (inactive) | 94.9% (inactive) | 98.8% (inactive) | 88.1% (inactive) | 92.8% (inactive) | 110% (inactive) | 107% (inactive) | 117% (inactive) | 94.3% (inactive) | 107% (inactive) | 103% (inactive) | 117% (inactive) | 104% (inactive) | 89.4% (inactive) | 98.4% (inactive) | 104% (inactive) | 108% (inactive) | –
NC(N)=Nc1cc2ccccc2c2ccccc12 | 86.7% (inactive) | 89.5% (inactive) | 98.7% (inactive) | 101% (inactive) | 86.8% (inactive) | -49.2% (active) | 27.8% (inactive) | 90.6% (inactive) | 44.9% (inactive) | 84.9% (inactive) | 62.3% (inactive) | 76.2% (inactive) | 80.1% (inactive) | 78.8% (inactive) | 82.6% (inactive) | 55.9% (inactive) | 89.1% (inactive) | 1.37% (active) | 85% (inactive) | –
CCc1ccc(/C(C#N)=C/C=C/c2ccccc2)cc1 | 33.4% (inactive) | 67.3% (inactive) | 32.7% (inactive) | 34.4% (inactive) | 13.7% (inactive) | -39.4% (active) | 28.7% (inactive) | 63.2% (inactive) | -15% (active) | 24.9% (inactive) | 14.9% (inactive) | 51.2% (inactive) | 63.2% (inactive) | 11.9% (inactive) | 65.1% (inactive) | 21.3% (inactive) | 18.6% (inactive) | 31.5% (inactive) | 23.1% (inactive) | –
Cc1cc(C)cc(NCCC#N)c1 | 108% (inactive) | 112% (inactive) | 118% (inactive) | 115% (inactive) | 107% (inactive) | 106% (inactive) | 151% (inactive) | 111% (inactive) | 131% (inactive) | 114% (inactive) | 102% (inactive) | 164% (inactive) | 106% (inactive) | 448% (inactive) | 105% (inactive) | 103% (inactive) | 104% (inactive) | 124% (inactive) | 117% (inactive) | –
S=c1sc2ccccc2n1CN1CCCCC1 | 95.9% (inactive) | 92.9% (inactive) | 99.1% (inactive) | 89.7% (inactive) | 102% (inactive) | 82.3% (inactive) | 99.2% (inactive) | 105% (inactive) | 103% (inactive) | 99.8% (inactive) | 124% (inactive) | 86.6% (inactive) | 98.4% (inactive) | 110% (inactive) | 92.5% (inactive) | 102% (inactive) | 105% (inactive) | 104% (inactive) | 100% (inactive) | –
COc1cc(/C=N\Nc2ccccc2)ccc1OC(=O)c1ccccc1 | 79.5% (inactive) | 74.9% (inactive) | 59.8% (inactive) | 77.8% (inactive) | 44.2% (inactive) | 20.6% (inactive) | 68.6% (inactive) | 78.4% (inactive) | 84.8% (inactive) | 55.3% (inactive) | 12% (inactive) | 89.5% (inactive) | 86.3% (inactive) | 100% (inactive) | 57.5% (inactive) | 50.5% (inactive) | 24.4% (inactive) | 81.8% (inactive) | 60.2% (inactive) | –
CO[C@H]1C[C@@H]2CC[C@@H](C)[C@@](O)(O2)C(=O)C(=O)N2CCCC[C@H]2C(=O)O[C@H]([C@H](C)C[C@@H]2CC[C@@H](O)[C@H](OC)C2)CC(=O)[C@H](C)C=C(C)[C@@H](O)[C@@H](OC)C(=O)[C@H](C)C[C@H](C)/C=C/C=C/C=C1C | 45.4% (inactive) | 62.2% (inactive) | 71.6% (inactive) | 60.7% (inactive) | 45.1% (inactive) | 53.8% (inactive) | 39% (inactive) | 46.9% (inactive) | 61.3% (inactive) | 32.4% (inactive) | 51.5% (inactive) | 35.9% (inactive) | 75.9% (inactive) | 14.1% (inactive) | 56.2% (inactive) | 23% (inactive) | 30.4% (inactive) | 37.3% (inactive) | – | –
O=C(Nc1cccc(NC(=O)Nc2cc(C(F)(F)F)ccc2Cl)c1)Nc1cc(C(F)(F)F)ccc1Cl | 20.4% (inactive) | 34.3% (inactive) | 38% (inactive) | 21.8% (inactive) | 4.58% (active) | -27.7% (active) | 11.6% (inactive) | 51.7% (inactive) | 1.37% (active) | 30.8% (inactive) | 16.3% (inactive) | 2.44% (active) | 1.95% (active) | 32% (inactive) | 48.5% (inactive) | -23.9% (active) | 34% (inactive) | -4.1% (active) | 21.6% (inactive) | –
Cc1cccc([N+](=O)[O-])c1Cl | 96.4% (inactive) | 98.2% (inactive) | 105% (inactive) | 103% (inactive) | 108% (inactive) | 116% (inactive) | 104% (inactive) | 102% (inactive) | 109% (inactive) | 105% (inactive) | 119% (inactive) | 109% (inactive) | 113% (inactive) | 103% (inactive) | 101% (inactive) | 104% (inactive) | 105% (inactive) | 105% (inactive) | 106% (inactive) | –
CC(C)(N)COS(=O)(=O)O | 116% (inactive) | 104% (inactive) | 115% (inactive) | 98.3% (inactive) | 103% (inactive) | – | – | 94.7% (inactive) | 105% (inactive) | 111% (inactive) | 104% (inactive) | 108% (inactive) | 93.4% (inactive) | 110% (inactive) | 92.7% (inactive) | 101% (inactive) | 99.3% (inactive) | – | 98.1% (inactive) | 87.6% (inactive)
O=C1c2ccccc2C(=O)c2c1ccc(C(=O)O)c2[N+](=O)[O-] | 101% (inactive) | 107% (inactive) | 105% (inactive) | 97.2% (inactive) | 109% (inactive) | 97% (inactive) | 103% (inactive) | 106% (inactive) | 108% (inactive) | 107% (inactive) | 77.3% (inactive) | 98.1% (inactive) | 79% (inactive) | 128% (inactive) | 111% (inactive) | 105% (inactive) | 96% (inactive) | 105% (inactive) | 87.2% (inactive) | –
c1ccc2c(N3CCCCC3)ncnc2c1 | 86.4% (inactive) | 87.2% (inactive) | 117% (inactive) | 100% (inactive) | 97.8% (inactive) | 47.6% (inactive) | 86.9% (inactive) | 98.7% (inactive) | 88.5% (inactive) | 112% (inactive) | 94.3% (inactive) | 142% (inactive) | 96.5% (inactive) | 105% (inactive) | 102% (inactive) | 109% (inactive) | 85.3% (inactive) | 90.2% (inactive) | 100% (inactive) | –
